# The panel holds about 83,000 compounds, 20% with a hit somewhere; the sample as a whole holds those more often.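 How to read the values: 0–100, growth inhibition (40 = 60% inhibited); 0, no net growth; -100 to 0, cell death (-40 = 40% of starting cells died; -100 = all dead).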 Values without a mark were called inactive. Active and inactive are the calls of the source. The calls were made as follows: active = growth percent below 10; inactive = the rest.
# Tests used:
# Assay in all cases: NCI-60 one-dose screen, 48 h (100 = growth as untreated, 0 = no growth, -100 = all killed)
# Settings in all cases: 10 µM unless noted
# [1] = test system: SR leukemia
# [2] = test system: RPMI-8226 leukemia
# [3] = test system: OVCAR-8 ovarian
# [4] = test system: OVCAR-5 ovarian
# [5] = test system: OVCAR-4 ovarian
# [6] = test system: SK-OV-3 ovarian
# [7] = test system: IGROV1 ovarian
# [8] = test system: OVCAR-3 ovarian
# [9] = test system: HS 578T breast
# [10] = test system: NCI/ADR-RES ovarian
# [11] = test system: T-47D breast
# [12] = test system: MDA-MB-435 melanoma
# [13] = test system: SW-620 colon
# [14] = test system: MCF7 breast
# [15] = test system: HCT-116 colon
# [16] = test system: KM12 colon
# [17] = test system: BT-549 breast
# [18] = test system: HCC-2998 colon
SMILES,growth [1],growth [2],growth [3],growth [4],growth [5],growth [6],growth [7],growth [8],growth [9],growth [10],growth [11],growth [12],growth [13],growth [14],growth [15],growth [16],growth [17],growth [18]
Cc1ccc2c(c1)Nc1ccc(C)cc1C2(C)C,88.3%,85.4%,103%,105%,92.3%,82.2%,106%,97.7%,113%,105%,80.6%,98.3%,103%,86.9%,89.3%,110%,,
CNCCCOc1c(Br)cc(CCNC(=O)/C(Cc2cc(Br)c(OC)c(Br)c2)=N/O)cc1Br,-57% (active),-30.7% (active),2.04% (active),36.2%,14.3%,37.2%,6.03% (active),-25.4% (active),-17.9% (active),9.44% (active),,-59.6% (active),-47.1% (active),-40.3% (active),-91.6% (active),-1.14% (active),48%,-49.5% (active)
O=c1c(-c2ccc3c(c2)OCO3)coc2c(CO)c(O)ccc12,13.4%,2.57% (active),24.3%,35.8%,41.7%,-18.3% (active),5.08% (active),-55.1% (active),6.65% (active),52%,,,38.1%,20.6%,-8.96% (active),26.8%,-43% (active),4.46% (active)
Cc1cccc(NCS(=O)(=O)O)c1,107%,102%,88.6%,107%,109%,97.4%,102%,116%,104%,105%,94.1%,,101%,95.1%,102%,112%,,96.9%
O=C(Nc1ccc(F)cc1)Nc1ccc(Br)c(C(F)(F)F)c1,13.8%,-29.7% (active),11.4%,30.2%,22.5%,-8.74% (active),25.7%,11.9%,35.4%,1.19% (active),,6.46% (active),19.8%,1.94% (active),4.58% (active),13.8%,15.5%,
NC(=O)C1=C[C@H]2[C@H]3C=C[C@@]2(O)C(=O)O[C@@H]3O1,50.7%,61.8%,48.8%,101%,29.9%,86.6%,50.9%,16.8%,83.5%,75.3%,,36.9%,40.3%,21.6%,18.4%,84.9%,64.2%,
N#CC(C#N)=C(C#N)c1c[nH]c2ccccc12,58.1%,68.4%,87.7%,102%,73.5%,82.7%,75.2%,74.7%,87.7%,96.1%,60.8%,95.6%,62.4%,74.7%,85.4%,102%,,106%
CS(=O)(=O)Nc1cccc(-c2ccc3ncnc(Nc4ccc(F)c(Cl)c4)c3c2)c1,-2.28% (active),18.4%,29%,49.1%,37%,-10.8% (active),-3.89% (active),25.9%,11.5%,39.2%,-21.7% (active),,7.1% (active),15.3%,16.1%,21.6%,,20.2%
COc1ccc(/C=C/C(=O)c2ccc(NC(=O)CSc3nnc(-c4cc(OC)c(OC)c(OC)c4)o3)cc2)cc1,-60.5% (active),-43.7% (active),-14.3% (active),7.48% (active),-49.9% (active),85.2%,-39.2% (active),-93.8% (active),45.3%,3.13% (active),-44.5% (active),-39.2% (active),-61.5% (active),-30.8% (active),-76.4% (active),-91.8% (active),,-72% (active)
O=C(Nc1cccc(-n2ccc3c(NC(=O)c4ccccc4)nccc32)c1)Nc1cc(C(F)(F)F)cc(C(F)(F)F)c1,-14.9% (active),-30.6% (active),-32.1% (active),28%,43.9%,13.5%,6.92% (active),-26.9% (active),,-30.5% (active),55%,-34.1% (active),21.2%,13.6%,-15.8% (active),-15.2% (active),2.85% (active),13.2%
N#Cc1c2c(c(N)[nH]c1=O)C(=O)NC2(O)c1ccccc1 (stereo not given),93.1%,107%,106%,111%,117%,103%,109%,102%,111%,105%,,109%,111%,99.6%,104%,102%,105%,101%
FC(F)(F)c1cn(CC2CNC2)c2ncnc(Cl)c12,87%,105%,92.2%,112%,110%,108%,105%,103%,105%,102%,,109%,104%,103%,108%,104%,125%,99.5%
CCN(CC)C(=O)C1CCN(C(=O)c2ccccc2)CC1,102%,97.8%,103%,108%,106%,102%,103%,104%,,97.9%,98.4%,104%,101%,96.6%,99.2%,101%,93.8%,106%
COc1cc(/C=C/C(=O)c2ccc(Oc3ncnc4ccccc34)cc2)cc(OC)c1OC,38.1%,24.3%,74.9%,88.2%,73.6%,83.6%,66.5%,35.6%,,70.3%,35.9%,50.6%,53.2%,27%,52.8%,19.4%,58%,108%
COc1ccc(-c2nnc(SCC(=O)Nc3ccc(C(=O)/C=C/c4ccc(OC)c(OC)c4)cc3)o2)cc1,60.1%,60.1%,88.1%,124%,86.9%,84.6%,85.9%,100%,,90.1%,75%,94.2%,92.7%,51.6%,77.8%,84.5%,113%,102%
COc1ccc(-c2nn(-c3ccc(NC(=O)c4cc(Cl)cc(Cl)c4)cc3)cc2-c2ccncc2)cc1Cl,50.7%,-11.6% (active),77.5%,64.8%,89.6%,86.3%,85.3%,64.1%,,69.7%,67.4%,68.6%,68.6%,73.7%,55.7%,29.7%,66.8%,49.6%
Cc1cc(NC(=O)c2cccc(C(F)(F)F)c2)ccc1-n1ccc2c(NC(=O)c3ccccc3)nccc21,96.3%,73.3%,98.2%,98.3%,96.7%,108%,92.7%,95.7%,,102%,78.8%,105%,110%,103%,83.5%,100%,88.7%,115%
CCc1cccc(-c2ccccc2)c1,52.4%,80.5%,101%,104%,101%,103%,107%,109%,,111%,110%,109%,99.8%,105%,98.8%,102%,97.1%,110%
